Laboratory results published in PubChem BioAssay AID1159580 (chemical genetic matrix, 2015).
In all, about 5,500 compounds went through this assay and about 2,000 (36%) were called active. Roughly 18% stayed inconclusive and do not appear here. Cut-off read from the data, not from the text of the source: active = normalized growth mostly below about 0.91 (no sharp cut-off); inconclusive = no clear call, values can overlap the other calls; inactive = mostly above about 0.92. The list shows a part of the results.

Experiment: chemical genetic growth profiling, strain panel (AID 1159580);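 note: tested at 20 µM; growth read once vehicle control cultures reached saturation at 30 °C; 1 = growth at the plate median or of vehicle wells; lower values mean less growth of the strain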
Settings: growth OD

Measured: normalized growth

CCOC(=O)CCCCCCCCCCCCC1C=CCC1 (centres undefined)
inactive: S. cerevisiae deletion strains, locus YJR066W, strain TOR1, stronger effect = lower value 0.902 | S. cerevisiae deletion strains, locus YKL068W, stronger effect = lower value 0.984 | S. cerevisiae deletion strains, locus YKL160W, strain elf1, stronger effect = lower value 1 | S. cerevisiae deletion strains, locus YKR026C, strain gcn3, stronger effect = lower value 0.975 | S. cerevisiae deletion strains, locus YKR091W, strain srl3, stronger effect = lower value 0.983 | S. cerevisiae deletion strains, locus YLL001W, strain dnm1, stronger effect = lower value 1 | S. cerevisiae deletion strains, locus YLL026W, stronger effect = lower value 0.961 | S. cerevisiae deletion strains, locus YLL041C, strain sdh2, stronger effect = lower value 0.992 | S. cerevisiae deletion strains, locus YLR027C, strain aat2, stronger effect = lower value 0.973 | S. cerevisiae deletion strains, locus YLR113W, strain HOG1, stronger effect = lower value 1.01 | S. cerevisiae deletion strains, locus YLR221C, strain rsa3, stronger effect = lower value 0.938 | S. cerevisiae deletion strains, locus YLR258W, strain gsy2, stronger effect = lower value 0.946 | S. cerevisiae deletion strains, locus YLR262C, strain YPT6 (second series), stronger effect = lower value 0.942 | S. cerevisiae deletion strains, locus YLR342W, strain FKS1, stronger effect = lower value 0.954 | S. cerevisiae deletion strains, locus YLR357W, strain rsc2, stronger effect = lower value 1 | S. cerevisiae deletion strains, locus YLR370C, strain arc18, stronger effect = lower value 0.994 | S. cerevisiae deletion strains, locus YLR384C, strain iki3, stronger effect = lower value 0.965 | S. cerevisiae deletion strains, locus YML120C, strain ndi1, stronger effect = lower value 0.994 | S. cerevisiae deletion strains, locus YMR058W, strain fet3, stronger effect = lower value 0.991 | S. cerevisiae deletion strains, locus YMR125W, strain sto1, stronger effect = lower value 0.951 | S. cerevisiae deletion strains, locus YMR129W, stronger effect = lower value 0.993 | S. cerevisiae deletion strains, locus YMR231W, strain pep5, stronger effect = lower value 0.971 | S. cerevisiae deletion strains, locus YNL183C, strain NPR1, stronger effect = lower value 0.893 | S. cerevisiae deletion strains, locus YNL209W, strain ssb2, stronger effect = lower value 0.982 | S. cerevisiae deletion strains, locus YNL248C, strain rpa49, stronger effect = lower value 1.01 | S. cerevisiae deletion strains, locus YNL322C, strain KRE1 (second series), stronger effect = lower value 0.998 | S. cerevisiae deletion strains, locus YNR049C, strain mso1, stronger effect = lower value 0.987 | S. cerevisiae deletion strains, locus YOR001W, strain rrp6, stronger effect = lower value 1 | S. cerevisiae deletion strains, locus YOR070C, strain gyp1, stronger effect = lower value 0.962 | S. cerevisiae deletion strains, locus YOR080W, strain dia2, stronger effect = lower value 0.99 | S. cerevisiae deletion strains, locus YOR083W, strain WHI5, stronger effect = lower value 1 | S. cerevisiae deletion strains, locus YOR106W, strain vam3, stronger effect = lower value 0.976 | S. cerevisiae deletion strains, locus YOR231W, strain MKK1, stronger effect = lower value 0.984 | S. cerevisiae deletion strains, locus YOR265W, strain rbl2, stronger effect = lower value 0.982 | S. cerevisiae deletion strains, locus YOR270C, strain vph1, stronger effect = lower value 1.01 | S. cerevisiae deletion strains, locus YOR290C, strain snf2, stronger effect = lower value 0.962 | S. cerevisiae deletion strains, locus YPL051W, strain arl3, stronger effect = lower value 0.989 | S. cerevisiae deletion strains, locus YPL078C, strain atp4, stronger effect = lower value 0.979 | S. cerevisiae deletion strains, locus YPL106C, strain sse1, stronger effect = lower value 1.12 | S. cerevisiae deletion strains, locus YPL240C, strain hsp82, stronger effect = lower value 0.988 | S. cerevisiae deletion strains, locus YPL256C, strain CLN2, stronger effect = lower value 1.03 | S. cerevisiae deletion strains, locus YPR141C, strain kar3, stronger effect = lower value 0.99
active: S. cerevisiae deletion strains, locus YJR075W, strain HOC1, stronger effect = lower value 0.062 | S. cerevisiae deletion strains, locus YKL009W, strain mrt4, stronger effect = lower value 0.729 | S. cerevisiae deletion strains, locus YKL085W, strain MDH1 (second series), stronger effect = lower value 0.627 | S. cerevisiae deletion strains, locus YKL085W, strain MDH1, stronger effect = lower value 0.627 | S. cerevisiae deletion strains, locus YKR001C, strain vps1, stronger effect = lower value 0.0645 | S. cerevisiae deletion strains, locus YLR039C, strain RIC1, stronger effect = lower value 0.0918 | S. cerevisiae deletion strains, locus YLR058C, strain SHM2, stronger effect = lower value 0.0501 | S. cerevisiae deletion strains, locus YLR102C, strain apc9, stronger effect = lower value 0.0639 | S. cerevisiae deletion strains, locus YLR262C, strain YPT6, stronger effect = lower value 0.102 | S. cerevisiae deletion strains, locus YLR268W, strain sec22, stronger effect = lower value 0.0626 | S. cerevisiae deletion strains, locus YLR320W, strain mms22, stronger effect = lower value 0.808 | S. cerevisiae deletion strains, locus YLR330W, strain CHS5, stronger effect = lower value 0.0514 | S. cerevisiae deletion strains, locus YLR342W, strain FKS1 (second series), stronger effect = lower value 0.0786 | S. cerevisiae deletion strains, locus YLR371W, strain rom2, stronger effect = lower value 0.0661 | S. cerevisiae deletion strains, locus YLR418C, strain cdc73, stronger effect = lower value 0.0873 | S. cerevisiae deletion strains, locus YML016C, strain PPZ1, stronger effect = lower value 0.0464 | S. cerevisiae deletion strains, locus YML032C, strain rad52, stronger effect = lower value 0.0734 | S. cerevisiae deletion strains, locus YML124C, strain tub3, stronger effect = lower value 0.063 | S. cerevisiae deletion strains, locus YMR078C, strain ctf18, stronger effect = lower value 0.0817 | S. cerevisiae deletion strains, locus YMR205C, strain PFK2, stronger effect = lower value 0.864 | S. cerevisiae deletion strains, locus YMR223W, strain ubp8, stronger effect = lower value 0.0615 | S. cerevisiae deletion strains, locus YMR307W, strain GAS1, stronger effect = lower value 0.12 | S. cerevisiae deletion strains, locus YNL067W, strain RPL9B, stronger effect = lower value 0.0497 | S. cerevisiae deletion strains, locus YNL071W, strain lat1, stronger effect = lower value 0.808 | S. cerevisiae deletion strains, locus YNL128W, strain TEP1, stronger effect = lower value 0.0632 | S. cerevisiae deletion strains, locus YNL153C, strain GIM3, stronger effect = lower value 0.0549 | S. cerevisiae deletion strains, locus YNL233W, strain BNI4, stronger effect = lower value 0.0592 | S. cerevisiae deletion strains, locus YNL250W, strain rad50, stronger effect = lower value 0.848 | S. cerevisiae deletion strains, locus YNL271C, strain bni1, stronger effect = lower value 0.146 | S. cerevisiae deletion strains, locus YNL298W, strain CLA4, stronger effect = lower value 0.0648 | S. cerevisiae deletion strains, locus YNL307C, strain MCK1, stronger effect = lower value 0.0657 | S. cerevisiae deletion strains, locus YNL322C, strain KRE1, stronger effect = lower value 0.047 | S. cerevisiae deletion strains, locus YNR052C, strain pop2, stronger effect = lower value 0.0632 | S. cerevisiae deletion strains, locus YOL006C, strain TOP1, stronger effect = lower value 0.119 | S. cerevisiae deletion strains, locus YOL012C, strain htz1 0.179 | S. cerevisiae deletion strains, locus YOL147C, strain pex11, stronger effect = lower value 0.0616 | S. cerevisiae deletion strains, locus YOR061W, strain CKA2, stronger effect = lower value 0.0461 | S. cerevisiae deletion strains, locus YOR069W, strain VPS5, stronger effect = lower value 0.0484 | S. cerevisiae deletion strains, locus YOR136W, strain idh2, stronger effect = lower value 0.0725 | S. cerevisiae deletion strains, locus YOR144C, strain elg1, stronger effect = lower value 0.0688 | S. cerevisiae deletion strains, locus YOR184W, strain ser1, stronger effect = lower value 0.0609 | S. cerevisiae deletion strains, locus YOR316C, strain cot1, stronger effect = lower value 0.0601 | S. cerevisiae deletion strains, locus YPR119W, strain clb2, stronger effect = lower value 0.0692 | S. cerevisiae deletion strains, locus YPR163C, strain tif3, stronger effect = lower value 0.0692 | S. cerevisiae deletion strains, locus YPR167C, strain met16, stronger effect = lower value 0.0627 | S. cerevisiae deletion strains, strain wtn01, stronger effect = lower value 0.0688 | S. cerevisiae strains, strain wild type, stronger effect = lower value 0.0499
